# Measured values taken from the supplement of paper PMC11732987, “Enantioselective OTUD7B fragment discovery through chemoproteomics screening and high-throughput optimisation” (Communications Chemistry, 2025).
# Unmarked numbers belong to inactive results.
# Key:
# Test in all cases: log2 ratio of Biotin-Ahx-Ub-VS probe labelling (fragment/DMSO); higher = less target engagement (more negative = stronger competition), active = hit call of the paper (q ≤ 0.05, log2 ratio ≤ -1)
# Settings in all cases: compound concentration: 200 uM; treatment time: 3 h
# ALG13 = molecular target: T1, ALG13 (UniProt Q9NP73)
# T1 sequence (whole entry): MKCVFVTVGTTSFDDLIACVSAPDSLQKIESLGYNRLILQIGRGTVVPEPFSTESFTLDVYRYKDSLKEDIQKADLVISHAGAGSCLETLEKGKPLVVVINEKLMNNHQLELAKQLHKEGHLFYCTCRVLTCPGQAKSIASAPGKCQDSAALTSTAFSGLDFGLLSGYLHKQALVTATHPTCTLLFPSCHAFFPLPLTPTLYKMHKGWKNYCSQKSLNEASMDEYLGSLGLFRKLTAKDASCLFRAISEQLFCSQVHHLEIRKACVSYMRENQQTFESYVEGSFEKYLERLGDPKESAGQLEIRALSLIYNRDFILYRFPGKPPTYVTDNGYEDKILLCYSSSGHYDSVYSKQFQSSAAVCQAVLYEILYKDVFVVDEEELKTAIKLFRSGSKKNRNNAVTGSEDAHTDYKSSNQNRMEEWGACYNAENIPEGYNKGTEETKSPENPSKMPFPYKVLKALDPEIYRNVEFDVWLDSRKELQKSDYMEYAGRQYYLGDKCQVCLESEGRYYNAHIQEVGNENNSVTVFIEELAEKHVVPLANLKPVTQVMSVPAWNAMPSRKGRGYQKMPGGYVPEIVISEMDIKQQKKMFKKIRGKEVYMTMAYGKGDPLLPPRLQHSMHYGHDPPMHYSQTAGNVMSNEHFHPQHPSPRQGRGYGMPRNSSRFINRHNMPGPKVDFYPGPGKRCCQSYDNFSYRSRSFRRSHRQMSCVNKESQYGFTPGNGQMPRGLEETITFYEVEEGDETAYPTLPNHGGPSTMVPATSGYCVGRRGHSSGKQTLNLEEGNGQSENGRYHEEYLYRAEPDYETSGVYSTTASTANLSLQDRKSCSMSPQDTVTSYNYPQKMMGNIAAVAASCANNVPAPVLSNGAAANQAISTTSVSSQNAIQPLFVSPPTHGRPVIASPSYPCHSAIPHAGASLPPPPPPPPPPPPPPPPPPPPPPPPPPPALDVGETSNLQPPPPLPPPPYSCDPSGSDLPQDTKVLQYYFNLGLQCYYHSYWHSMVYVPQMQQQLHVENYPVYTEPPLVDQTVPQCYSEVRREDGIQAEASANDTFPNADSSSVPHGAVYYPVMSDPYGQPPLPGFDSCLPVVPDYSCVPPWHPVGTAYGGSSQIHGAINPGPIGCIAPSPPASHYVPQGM
# Outline: (§1)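 Fragment (200 µM) or vehicle was incubated for 3 h with triplicate HEK293T lysate samples of 495 µg, which were then treated with Biotin-Ahx-Ub-VS at 0.5 µM final for 1 h. Labelled DUBs were enriched on NeutrAvidin, digested with LysC and trypsin, and analysed by diaPASEF LC-MS/MS. Values are average log2 fragment/vehicle ratios from an unpaired t-test on global-median-normalised Spectronaut label-free quantities, using proteins with ≥2 unique peptides.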
# ATXN3 = ATXN3 (UniProt P54252)
# Outline: as §1
# BAP1 = molecular target: T2, BAP1 (UniProt Q92560)
# T2 sequence (whole entry): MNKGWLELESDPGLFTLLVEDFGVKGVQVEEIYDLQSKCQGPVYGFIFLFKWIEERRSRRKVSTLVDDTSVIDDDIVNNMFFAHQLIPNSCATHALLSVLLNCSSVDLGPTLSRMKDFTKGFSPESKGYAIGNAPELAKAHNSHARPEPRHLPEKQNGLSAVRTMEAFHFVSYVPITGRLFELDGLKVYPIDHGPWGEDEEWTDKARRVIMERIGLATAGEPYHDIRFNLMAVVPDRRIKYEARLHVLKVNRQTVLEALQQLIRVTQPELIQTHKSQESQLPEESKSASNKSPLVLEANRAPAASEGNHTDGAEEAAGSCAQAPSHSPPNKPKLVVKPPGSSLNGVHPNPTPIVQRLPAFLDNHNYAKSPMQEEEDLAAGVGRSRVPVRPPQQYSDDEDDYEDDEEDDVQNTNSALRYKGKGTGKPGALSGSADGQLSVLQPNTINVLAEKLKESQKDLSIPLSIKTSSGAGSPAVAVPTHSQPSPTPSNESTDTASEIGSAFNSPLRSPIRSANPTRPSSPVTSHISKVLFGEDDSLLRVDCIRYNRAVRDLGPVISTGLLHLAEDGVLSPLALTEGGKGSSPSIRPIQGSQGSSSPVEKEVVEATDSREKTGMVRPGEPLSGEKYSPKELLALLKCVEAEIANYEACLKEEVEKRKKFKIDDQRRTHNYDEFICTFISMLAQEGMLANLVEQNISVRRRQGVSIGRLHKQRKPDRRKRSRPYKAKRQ
# Outline: as §1
# EIF3F = EIF3F (UniProt O00303)
# Outline: as §1
# EIF3H = EIF3H (UniProt O15372)
# Outline: as §1
# FAM105A = molecular target: T3, FAM105A (UniProt Q9NUU6)
# T3 sequence (whole entry): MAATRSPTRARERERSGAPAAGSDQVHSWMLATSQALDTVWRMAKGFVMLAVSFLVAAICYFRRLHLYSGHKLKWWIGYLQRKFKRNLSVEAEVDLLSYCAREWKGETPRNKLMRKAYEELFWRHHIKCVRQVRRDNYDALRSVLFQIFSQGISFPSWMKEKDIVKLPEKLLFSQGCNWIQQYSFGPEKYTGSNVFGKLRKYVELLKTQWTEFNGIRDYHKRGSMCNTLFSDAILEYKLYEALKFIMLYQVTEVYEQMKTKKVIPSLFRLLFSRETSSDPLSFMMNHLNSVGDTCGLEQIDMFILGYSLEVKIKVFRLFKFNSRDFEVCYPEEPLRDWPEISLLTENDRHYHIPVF
# Outline: as §1
# OTUB1 = OTUB1 (UniProt Q96FW1)
# Outline: as §1
# OTUD4 = molecular target: T4, OTUD4 (UniProt Q01804)
# T4 sequence (whole entry): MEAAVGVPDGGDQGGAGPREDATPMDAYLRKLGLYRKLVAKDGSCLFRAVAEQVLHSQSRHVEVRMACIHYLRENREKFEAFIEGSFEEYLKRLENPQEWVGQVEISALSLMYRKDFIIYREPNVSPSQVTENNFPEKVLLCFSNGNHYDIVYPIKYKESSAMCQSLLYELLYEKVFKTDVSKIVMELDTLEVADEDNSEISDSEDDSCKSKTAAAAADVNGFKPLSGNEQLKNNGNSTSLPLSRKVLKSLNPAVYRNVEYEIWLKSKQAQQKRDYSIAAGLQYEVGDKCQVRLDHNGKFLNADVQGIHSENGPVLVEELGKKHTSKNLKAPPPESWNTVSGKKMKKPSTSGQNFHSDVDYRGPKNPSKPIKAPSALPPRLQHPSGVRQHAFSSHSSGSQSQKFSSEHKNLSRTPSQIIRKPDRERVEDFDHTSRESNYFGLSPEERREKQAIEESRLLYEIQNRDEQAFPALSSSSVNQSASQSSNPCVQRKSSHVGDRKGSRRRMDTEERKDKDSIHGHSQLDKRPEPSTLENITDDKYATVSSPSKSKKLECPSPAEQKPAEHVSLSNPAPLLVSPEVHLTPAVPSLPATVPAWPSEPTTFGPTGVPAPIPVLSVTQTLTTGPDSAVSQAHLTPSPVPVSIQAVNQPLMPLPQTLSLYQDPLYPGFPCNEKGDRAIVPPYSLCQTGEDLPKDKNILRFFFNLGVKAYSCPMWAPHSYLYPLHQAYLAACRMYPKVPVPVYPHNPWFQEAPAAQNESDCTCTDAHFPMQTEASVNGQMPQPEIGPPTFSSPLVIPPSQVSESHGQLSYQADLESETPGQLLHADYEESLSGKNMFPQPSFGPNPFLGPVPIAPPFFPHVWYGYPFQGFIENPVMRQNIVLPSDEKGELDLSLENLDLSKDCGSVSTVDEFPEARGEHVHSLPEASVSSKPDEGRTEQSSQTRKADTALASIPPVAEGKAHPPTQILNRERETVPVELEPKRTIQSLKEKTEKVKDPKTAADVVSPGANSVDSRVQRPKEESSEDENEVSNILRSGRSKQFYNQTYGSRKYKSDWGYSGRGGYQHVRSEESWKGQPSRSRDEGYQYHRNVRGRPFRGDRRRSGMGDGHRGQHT
# Outline: as §1
# OTUD5 = molecular target: T5, OTUD5 (UniProt Q96G74)
# T5 sequence (whole entry): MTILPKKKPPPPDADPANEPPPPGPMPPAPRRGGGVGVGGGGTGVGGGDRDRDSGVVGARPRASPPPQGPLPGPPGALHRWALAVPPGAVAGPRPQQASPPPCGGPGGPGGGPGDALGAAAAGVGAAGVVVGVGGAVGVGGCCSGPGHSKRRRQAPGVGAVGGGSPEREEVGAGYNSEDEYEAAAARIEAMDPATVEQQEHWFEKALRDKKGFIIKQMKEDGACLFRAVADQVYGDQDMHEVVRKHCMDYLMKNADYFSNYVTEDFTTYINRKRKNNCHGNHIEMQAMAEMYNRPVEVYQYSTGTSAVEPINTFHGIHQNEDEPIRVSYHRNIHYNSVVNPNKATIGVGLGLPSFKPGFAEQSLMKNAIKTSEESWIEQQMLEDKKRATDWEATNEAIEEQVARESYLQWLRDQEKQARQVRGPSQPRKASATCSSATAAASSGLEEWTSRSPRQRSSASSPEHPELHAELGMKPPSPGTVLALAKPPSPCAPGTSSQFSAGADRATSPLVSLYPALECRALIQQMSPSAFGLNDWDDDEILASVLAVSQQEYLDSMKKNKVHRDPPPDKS
# Outline: as §1
# Sequence of EIF3F (O00303 whole entry): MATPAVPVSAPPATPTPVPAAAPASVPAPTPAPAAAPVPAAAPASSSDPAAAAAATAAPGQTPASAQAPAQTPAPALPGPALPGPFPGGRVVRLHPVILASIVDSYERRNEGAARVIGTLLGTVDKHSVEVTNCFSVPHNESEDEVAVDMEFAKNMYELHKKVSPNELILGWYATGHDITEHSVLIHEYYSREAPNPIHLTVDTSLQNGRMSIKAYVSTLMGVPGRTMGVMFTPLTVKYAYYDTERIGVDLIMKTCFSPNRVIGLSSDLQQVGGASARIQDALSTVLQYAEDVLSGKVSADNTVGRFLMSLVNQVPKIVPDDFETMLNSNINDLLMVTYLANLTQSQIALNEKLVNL
# Sequence of OTUB1 (Q96FW1 whole entry): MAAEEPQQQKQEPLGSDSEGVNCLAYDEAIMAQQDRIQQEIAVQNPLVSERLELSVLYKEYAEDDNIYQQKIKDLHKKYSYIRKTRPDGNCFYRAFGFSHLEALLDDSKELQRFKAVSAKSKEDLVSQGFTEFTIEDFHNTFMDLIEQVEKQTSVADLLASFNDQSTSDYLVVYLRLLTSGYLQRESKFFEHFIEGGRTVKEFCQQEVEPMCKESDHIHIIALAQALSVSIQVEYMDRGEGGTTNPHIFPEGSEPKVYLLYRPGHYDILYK
# Sequence of ATXN3 (P54252 whole entry): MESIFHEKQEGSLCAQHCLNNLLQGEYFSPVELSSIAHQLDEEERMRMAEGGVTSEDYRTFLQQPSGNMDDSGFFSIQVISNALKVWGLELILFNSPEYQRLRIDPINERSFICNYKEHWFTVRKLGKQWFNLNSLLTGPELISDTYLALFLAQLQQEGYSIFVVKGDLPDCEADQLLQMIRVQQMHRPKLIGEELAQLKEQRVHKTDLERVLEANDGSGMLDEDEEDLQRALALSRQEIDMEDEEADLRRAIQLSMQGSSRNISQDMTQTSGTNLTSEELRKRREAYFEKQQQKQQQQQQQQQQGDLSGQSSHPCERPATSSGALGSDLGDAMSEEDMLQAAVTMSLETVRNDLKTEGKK
# Sequence of EIF3H (O15372 whole entry): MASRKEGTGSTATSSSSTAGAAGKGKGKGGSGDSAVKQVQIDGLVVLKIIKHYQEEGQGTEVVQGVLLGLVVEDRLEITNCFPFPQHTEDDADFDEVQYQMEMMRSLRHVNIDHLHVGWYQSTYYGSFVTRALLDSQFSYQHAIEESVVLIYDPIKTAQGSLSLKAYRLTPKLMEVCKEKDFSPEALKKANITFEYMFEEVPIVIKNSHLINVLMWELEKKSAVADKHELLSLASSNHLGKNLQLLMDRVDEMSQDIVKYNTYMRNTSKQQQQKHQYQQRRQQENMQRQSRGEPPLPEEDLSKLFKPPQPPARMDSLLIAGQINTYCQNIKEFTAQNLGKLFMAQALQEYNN
compound,measurement,setting,value
O=C(CCl)N1CCC[C@@H]1c1ccon1,log2 ratio of Biotin-Ahx-Ub-VS probe labelling,ALG13,0.188
same,log2 ratio of Biotin-Ahx-Ub-VS probe labelling,ATXN3,-1.28 (active)
same,log2 ratio of Biotin-Ahx-Ub-VS probe labelling,BAP1,-2.4 (active)
same,log2 ratio of Biotin-Ahx-Ub-VS probe labelling,EIF3F,-0.585
same,log2 ratio of Biotin-Ahx-Ub-VS probe labelling,EIF3H,0.193
same,log2 ratio of Biotin-Ahx-Ub-VS probe labelling,FAM105A,0.198
same,log2 ratio of Biotin-Ahx-Ub-VS probe labelling,OTUB1,-0.236
same,log2 ratio of Biotin-Ahx-Ub-VS probe labelling,OTUD4,-0.381
same,log2 ratio of Biotin-Ahx-Ub-VS probe labelling,OTUD5,-0.427
